Consider 25 compounds from PubChem BioAssay (Tox21).

Unmarked numbers belong to inactive results. Records with an inconclusive call do not appear. Calls of active or inactive are those of the source. Unless noted, the call rests on the fitted dose curve; in most records, active means well fitted curve in the direction sought with a large enough effect in the repeat runs; inconclusive means weak or mixed curves; inactive means no such curve, though single readings can be large; an effect the other way counts as inactive or inconclusive.

The nature of assay [1]: qHTS assay to identify small molecule antagonists of the estrogen receptor alpha (ER-alpha) signaling pathway using the BG1 cell line in the presence of 0.1 nM 17-beta-estradiol - cell viability counter screen (AID 1259241). Further: nearly all actives have a fitted effect of over 40% in size. Further: potency means the concentration at half of the fitted maximal effect. A digest of the protocol:
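VM7Luc4E2 cells (endogenous ER-alpha, 4×ERE-luciferase), hormone-starved 5 days in charcoal-stripped FBS, were treated with compounds plus 0.1 nM 17beta-estradiol for 22 hr at 37C; viability read in same wells as CellTiter-Fluor live-cell protease fluorescence.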
Background: Quantitative high-throughput screening tests each substance at several concentrations.

Assay [2] in a line: qHTS assay to identify small molecule antagonists of the androgen receptor (AR) signaling pathway using the MDA cell line in the presence of 0.5 nM R1881 - cell viability counter screen (AID 1259242). Further: nearly all actives have a fitted effect of over 45% in size. Further: potency means the concentration at half of the fitted maximal effect. A digest of the protocol:
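MDA-kb2 cells (human breast carcinoma, stably carrying MMTV-luciferase reporter) were exposed to compounds with 0.5 nM R1881 (final) for 16 hr at 37C, 0% CO2; viability then read as live-cell protease fluorescence (CellTiter-Fluor, 30 min) in the same wells.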

A short description of assay [3]: qHTS assay to identify small molecule HDAC inhibitors (AID 1259364). Further: nearly all actives have a fitted effect of over 45% in size. Further: potency means the concentration at half of the fitted maximal effect. In short, it runs like this: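 Wild-type HCT-116 cells were plated overnight, exposed to compounds for 2 h at 37 °C, then given HDAC-Glo class I/II luminogenic reagent for 30 min at room temperature before luminescence was read.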
Assay [4] can be described thus: qHTS assay to identify small molecule agonists of the sonic hedgehog signaling (Shh) pathway - cell viability counter screen (AID 1259366). Further: nearly all actives have a fitted effect of over 50% in size. Further: potency means the concentration at half of the fitted maximal effect. A digest of the protocol:
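NIH/3T3-derived 3T3 Gli1-Luc cells (stable Gli1-responsive firefly luciferase reporter) were seeded, rested 4 hr at 37 C/5% CO2, then exposed to compounds in DMSO for 24 hr; viability was read by CellTiter-Fluor fluorescence in the same wells.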

The nature of assay [5]: qHTS assay to identify small molecule antagonists of the sonic hedgehog signaling (Shh) pathway - cell viability counter screen (AID 1259367). Further: nearly all actives have a fitted effect of over 55% in size. Further: potency means the concentration at half of the fitted maximal effect. A digest of the protocol:
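Using CellTiter-Fluor, viability of Gli1-Luc reporter 3T3 cells is read by fluorescence in the wells used for the Shh luciferase assay. Treatment lasts 23 hr with conditioned medium, then reagent 1 hr at 37C.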

A short description of assay [6]: qHTS assay to identify small molecule agonists of the sonic hedgehog signaling (Shh) pathway (AID 1259368; calls by dose curve; further: series mostly up to about 92 µM; nearly all actives have a fitted effect of over 15% in size). In short, it runs like this: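 NIH/3T3-derived 3T3Gli1-Luc cells carrying a stably integrated Gli1 response element–firefly luciferase reporter were plated, left 4 hr at 37 C, then given compounds in DMSO for 24 hr. Luminescence was read 30 min after adding luciferase reagent.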

The nature of assay [7]: qHTS assay to identify small molecule phospholipidosis (PLD) inducers (AID 1259344; active means well fitted curve in the direction sought with a large enough effect; an effect the other way counts as inactive or inconclusive). A digest of the protocol: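 Fluorescent phospholipid staining (LipidTOX Red) measured by automated microscopy in fixed HepG2 cells after 24 h treatment; nuclei counterstained with Hoechst 33342; amiodarone as reference inducer.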
The nature of assay [8]: qHTS assay to identify small molecule HDAC inhibitors - cell viability counter screen (AID 1259365). Further: nearly all actives have a fitted effect of over 50% in size. Further: potency means the concentration at half of the fitted maximal effect. A digest of the protocol:
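Wild-type HCT-116 cells were seeded at 1,500 per well, incubated overnight at 37 C, then exposed to compounds in DMSO for 2hr. Viability was read by CellTiter-Glo luminescence after 30min at room temperature.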

In assay [9] the target is Estrogen receptor (Homo sapiens) (UniProt P03372). As to the kind of experiment: qHTS assay to identify small molecule antagonists of the estrogen receptor alpha (ER-alpha) signaling pathway using the BG1 cell line in the presence of 0.1 nM 17-beta-estradiol (AID 1259244). Further: nearly all actives have a fitted effect of over 50% in size. A digest of the protocol:
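VM7Luc4E2 cells (endogenous full-length ER-alpha, stable 4xERE-luciferase) were grown 5 days in phenol red-free medium with charcoal-stripped FBS, then exposed 22 h at 37C to compounds plus 0.1 nM (final) 17beta-estradiol; ONE-Glo luminescence read-out.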

The target in assay [10] is Androgen receptor (Homo sapiens) (UniProt P10275). Briefly: qHTS assay to identify small molecule antagonists of the androgen receptor (AR) signaling pathway using the MDA cell line in the presence of 0.5 nM R1881 (AID 1259243). Further: nearly all actives have a fitted effect of over 50% in size. In short, it runs like this: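 MDA-kb2 human breast carcinoma cells carrying an MMTV-luciferase reporter (AR- and GR-responsive) were plated, rested 5 hr at 37C, dosed with compounds, then stimulated with 0.5 nM R1881 (final) for 16 hr; luminescence was read after ONE-Glo.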
Chain of Androgen receptor (Homo sapiens) (P10275 whole entry, looked up): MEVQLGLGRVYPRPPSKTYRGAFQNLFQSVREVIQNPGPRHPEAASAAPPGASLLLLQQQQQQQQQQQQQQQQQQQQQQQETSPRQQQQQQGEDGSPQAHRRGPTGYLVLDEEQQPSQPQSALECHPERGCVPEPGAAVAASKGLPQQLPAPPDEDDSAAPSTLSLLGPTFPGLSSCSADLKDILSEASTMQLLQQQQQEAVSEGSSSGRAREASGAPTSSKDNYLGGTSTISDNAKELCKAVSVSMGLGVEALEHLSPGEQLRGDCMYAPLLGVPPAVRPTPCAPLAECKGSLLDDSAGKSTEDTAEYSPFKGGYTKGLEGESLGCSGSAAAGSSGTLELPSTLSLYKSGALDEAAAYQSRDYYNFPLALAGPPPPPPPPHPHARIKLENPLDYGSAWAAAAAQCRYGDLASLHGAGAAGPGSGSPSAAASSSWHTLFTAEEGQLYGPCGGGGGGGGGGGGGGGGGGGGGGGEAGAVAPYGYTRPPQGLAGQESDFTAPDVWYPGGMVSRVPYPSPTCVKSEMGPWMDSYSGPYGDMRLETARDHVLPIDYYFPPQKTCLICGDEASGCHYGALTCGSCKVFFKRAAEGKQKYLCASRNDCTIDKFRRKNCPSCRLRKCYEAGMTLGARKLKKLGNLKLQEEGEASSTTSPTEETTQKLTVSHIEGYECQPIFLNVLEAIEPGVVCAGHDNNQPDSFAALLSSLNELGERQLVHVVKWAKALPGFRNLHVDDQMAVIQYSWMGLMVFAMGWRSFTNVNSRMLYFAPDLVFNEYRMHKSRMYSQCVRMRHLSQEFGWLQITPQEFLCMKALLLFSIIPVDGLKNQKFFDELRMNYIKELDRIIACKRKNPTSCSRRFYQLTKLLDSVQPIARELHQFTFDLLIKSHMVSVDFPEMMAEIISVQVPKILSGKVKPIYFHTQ
On the % scale 0 is the no-effect control and ±100 the full control effect.

Chain of Estrogen receptor (Homo sapiens) (P03372 whole entry, looked up): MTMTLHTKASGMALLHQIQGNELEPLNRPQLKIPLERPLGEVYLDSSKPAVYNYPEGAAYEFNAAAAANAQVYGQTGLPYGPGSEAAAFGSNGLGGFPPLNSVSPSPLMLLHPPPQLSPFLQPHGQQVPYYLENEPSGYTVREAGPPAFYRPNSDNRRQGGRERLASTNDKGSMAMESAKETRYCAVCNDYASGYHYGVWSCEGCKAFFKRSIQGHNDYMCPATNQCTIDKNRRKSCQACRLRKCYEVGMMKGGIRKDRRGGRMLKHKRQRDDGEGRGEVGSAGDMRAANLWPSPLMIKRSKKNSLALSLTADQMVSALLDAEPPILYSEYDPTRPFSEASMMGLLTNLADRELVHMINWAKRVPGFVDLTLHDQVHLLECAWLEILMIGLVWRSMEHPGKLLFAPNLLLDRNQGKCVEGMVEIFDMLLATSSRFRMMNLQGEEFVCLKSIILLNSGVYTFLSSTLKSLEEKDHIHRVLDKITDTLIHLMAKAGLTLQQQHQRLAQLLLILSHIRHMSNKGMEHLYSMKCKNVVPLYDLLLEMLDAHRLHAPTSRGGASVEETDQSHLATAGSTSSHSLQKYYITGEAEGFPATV

For the compound `CC(=O)Nc1cc(S(=O)(=O)O)cc2cc(S(=O)(=O)O)c(N=Nc3ccccc3)c(O)c12`, the Potency in [1] is 19.3 µM (active); in [2] it was 27.3 µM (active); in assay [4], 27.3 µM (active); in assay [5] it was 24.3 µM (active). Further, the Potency result in assay [3] and in [6] was “inactive” throughout.

As to `Oc1c(I)cc(I)c2cccnc12`, the Potency result in assay [1], in assay [2], in [7], in assay [3], in assay [8] and in [4] was “inactive” in each case. Also, the Potency result in assay [5] was “inactive”.

Regarding `C[C@@]12CCC[C@H]1[C@@H]1CC[C@H]3C[C@@H](O)CC[C@]3(C)[C@H]1CC2`, the Potency entry in assay [1], in assay [2], in [3], in assay [8], in assay [4] and in [5] was “inactive” in each case. Also, in assay [6], the Potency result was “inactive”. In [7], the PLD induction is 17.2% [at 7.66 µM].

Take `Cc1cccc(O)c1N`: the Potency in assay [1] and in [5] was 61.8 µM (active) in each case. Further, the Potency entry in [2], in assay [3], in [8] and in assay [6] was “inactive” in each case.

Turning to `O=C1NCCN1CCO`, the Potency entry in [1], in assay [2], in [3], in assay [8], in assay [4] and in assay [5] was “inactive” in each case. Besides, in assay [6], the Potency result is “inactive”.

For the compound `CCCCCCCCCCC(=O)O`, the Potency result in assay [1], in [2], in [9], in assay [8], in assay [4] and in assay [5] was “inactive” each time. In assay [6], the Potency result is “inactive”.

Consider `c1csc(SSc2cccs2)c1`, for which the Potency result in [1], in assay [2], in [3], in assay [8] and in assay [6] was “inactive” in each case. The Potency in assay [4] and in assay [5] was 43.3 µM (active) in each case.

For `COc1cc(N)c(Cl)cc1C(=O)NC1CCN(CCCOc2ccc(F)cc2)CC1OC` (stereo not given), the Potency entry in assay [1], in [2], in assay [7], in [3], in [8] and in assay [5] was “inactive” throughout. Besides, the Potency entry in [6] was “inactive”.

For the compound `CC1CC(C)C(=O)C1=O` (stereo not given), the Potency entry in [1], in [2], in assay [3], in assay [8], in assay [4] and in assay [5] was “inactive” each time. Further, in assay [6], the Potency result was “inactive”.

On to `O=C1c2ccccc2C(=O)N1CCc1noc(-c2ccc(CN3CCCCCC3)s2)n1`, for which the Potency entry in assay [1], in [2], in [3], in [8], in assay [4] and in assay [5] was “inactive” in each case. For the same compound, in assay [6], the Potency result is “inactive”.

In the case of `O=C(CCCN1CC=C(n2c(=O)[nH]c3ccccc32)CC1)c1ccc(F)cc1`, the Potency result in assay [1], in [2], in assay [7], in assay [3], in assay [8] and in assay [4] was “inactive” each time. For the same compound, the Potency entry in assay [5] and in assay [6] was “inactive” each time.

As for `COc1cc(Nc2c(C#N)cnc3cc(OCCCN4CCN(C)CC4)c(OC)cc23)c(Cl)cc1Cl`, the Potency result in assay [1], in assay [7], in [3], in [8], in assay [5] and in [6] was “inactive” throughout. Besides, the Potency in assay [2] and in assay [4] was 29.8 µM (active) each time.

As for `CC(=O)OCC[N+](C)(C)C`, the Potency result in [1], in assay [2], in assay [7], in assay [3], in assay [8] and in [4] was “inactive” in each case. For the same compound, the Potency entry in assay [5] and in assay [6] was “inactive” throughout.

With `CC(=O)c1ccc([N+](=O)[O-])cc1`, the Potency result in assay [1], in assay [2], in assay [3], in assay [8], in assay [4] and in assay [5] was “inactive” throughout. Also, the Potency entry in [6] is “inactive”.

`CC(=O)Nc1ccc(C)cc1C`: the Potency entry in assay [1], in [2], in [3], in assay [8], in [4] and in assay [5] was “inactive” in each case. Moreover, the Potency entry in assay [6] is “inactive”.

Consider `CC(C)C=O`, for which the Potency entry in assay [1], in assay [2], in assay [8], in [4], in assay [5] and in assay [6] was “inactive” each time.

For `c1ccc2c(c1)CCc1ccccc1N2`, the Potency entry in assay [1], in [2], in assay [8], in assay [4], in assay [5] and in assay [6] was “inactive” each time.

As for `NC1[C@H]2CN(c3nc4c(cc3F)c(=O)c(C(=O)O)cn4-c3ccc(F)cc3F)C[C@@H]12` (stereo not given in full), the Potency entry in assay [2], in assay [10], in assay [7], in assay [3], in [8] and in [6] was “inactive” in each case. Besides, the Potency in assay [4] is 21.1 µM (active).

Regarding `COc1ccc(OC(=O)N(CC(=O)O)Cc2ccc(OCCc3nc(-c4ccccc4)oc3C)cc2)cc1`, the Potency result in assay [1], in assay [2], in assay [8], in assay [4], in [5] and in [6] was “inactive” each time.

As for `Brc1cc2ccccc2c2ccccc12`, the Potency result in assay [1], in assay [9], in assay [3], in assay [8], in assay [4] and in assay [5] was “inactive” each time. In assay [6], the Potency result is “inactive”.

In the case of `CCOC(=O)C1=C(C)NC(C)=C(C(=O)OC)C1c1cccc(Cl)c1Cl` (stereo not given), the Potency result in assay [2], in [9], in assay [7], in [3], in [8] and in assay [4] was “inactive” each time. The Potency entry in assay [5] and in assay [6] was “inactive” in each case.

Take `O=c1cc(-c2ccccc2)oc2cc(O)cc(O)c12`: the Potency entry in assay [2], in assay [10], in [8] and in assay [6] was “inactive” each time. Further, the results for the Potency in assay [3], in assay [4] and in assay [5] were 6.86 µM (active), 48.6 µM (active) and 61.1 µM (active), respectively.

In the case of `CC(=O)[C@H]1[C@H](C#N)C[C@H]2[C@@H]3CC=C4C[C@@H](O)CC[C@]4(C)[C@H]3CC[C@@]21C`, the Potency entry in [2], in assay [9], in assay [3], in assay [8], in [4] and in [5] was “inactive” throughout. For the same compound, the Potency entry in assay [6] is “inactive”.

As to `O[C@@H]1CO[C@H]2[C@@H]1OC[C@@H]2O`, the Potency entry in [2], in assay [9], in [7], in assay [3], in [8] and in assay [4] was “inactive” throughout. Also, the Potency entry in assay [5] and in assay [6] was “inactive” in each case.

Regarding `CC1=C(Br)C(=O)C(Br)=C/C1=C(/c1ccccc1S(=O)(=O)O)c1cc(Br)c(O)c(Br)c1C`, the Potency was 18.6 µM (active) in assay [1]; 18.6 µM (active) in assay [2]; 18.6 µM (active) in [8]; 18.6 µM (active) in [4]; 20.8 µM (active) in assay [5]. Further, the Potency entry in assay [6] was “inactive”.
